# Data from PubChem BioAssay (EPA / NIEHS).
# Records with an inconclusive call do not appear. The source made the active and inactive calls. How the source made its calls: active means hit-call score of the fitted dose curve at least 0.9, where 1 is the maximum; inconclusive means response in the unintended direction; inactive means score below 0.9.
# Target: Agonist Androgen Response Element (ARE), AR (gene 367) (UniProt P10275)
# Assay: OT_AR_ARELUC_AG_1440: Odyssey Thera (OT) 24-hour CHO-K1 Luciferase Assay for Agonist Androgen Response Element (ARE) (AID 2283379)
# Experimental: OT_AR_ARELUC_AG_1440 is a cell-based, single-readout assay that uses CHO-K1, a chinese hamster ovary cell line, with measurements taken at 24 hours after chemical dosing in a 384-well plate.OT_AR_ARELUC_AG_1440 is one of one assay component(s) measured or calculated from the OT_AR_ARELUC_AG_1440 assay. It is designed to make measurements of luciferase induction, a form of inducible reporter, as detected with bioluminescence signals by Luciferase technology.Data from the assay component OT_AR_ARELUC_AG_1440 was analyzed into 1 assay endpoint. This assay endpoint, OT_AR_ARELUC_AG_1440, was analyzed in the positive analysis fitting direction relative to DMSO as the negative control and baseline of activity. Using a type of inducible reporter, measures of receptor for gain-of-signal activity can be used to understand the reporter gene at the pathway-level as they relate to the gene AR. Furthermore, this assay endpoint can be referred to as a primary readout, because the performed assay has only produced 1 assay endpoint. To generalize the intended target to other relatable targets, this assay endpoint is annotated to the nuclear receptor intended target family, where the subfamily is steroidal.
# To identify AR agonists, CHO-K1 cells are seeded into a white-walled/white-bottom 384-well plate, followed by treatment with compounds of interest or controls for 24 hours. A luciferase assay mix containing D-luciferin and ATP in PBS is then added to the cells and luminescence quantified on a Luminoskan (Thermo Scientific) luminometer. Modulation of this assay is quantified as an increase in mean luminescence intensity relative to vehicle controls. To evaluate specificity of the AR / ARE-luc assay, several known AR agonists, AR antagonists, and ER-selective compounds were also tested in 5-pt concentration-response format in a minimum of 7 assay plates. OT determined the reproducibility of DHT-induced AR/ARE-luc transcriptional activation with a total of seven 384-well plates run on 2 different days, for 24-h time frames. A minimum of 3 replicate wells were analyzed for each sample with 14 replicate wells for vehicle controls. Luminescence data were captured on the Luminoskan luminometer.
# Agonist Androgen Response Element (ARE), AR (gene 367), sequence (P10275 whole entry, looked up): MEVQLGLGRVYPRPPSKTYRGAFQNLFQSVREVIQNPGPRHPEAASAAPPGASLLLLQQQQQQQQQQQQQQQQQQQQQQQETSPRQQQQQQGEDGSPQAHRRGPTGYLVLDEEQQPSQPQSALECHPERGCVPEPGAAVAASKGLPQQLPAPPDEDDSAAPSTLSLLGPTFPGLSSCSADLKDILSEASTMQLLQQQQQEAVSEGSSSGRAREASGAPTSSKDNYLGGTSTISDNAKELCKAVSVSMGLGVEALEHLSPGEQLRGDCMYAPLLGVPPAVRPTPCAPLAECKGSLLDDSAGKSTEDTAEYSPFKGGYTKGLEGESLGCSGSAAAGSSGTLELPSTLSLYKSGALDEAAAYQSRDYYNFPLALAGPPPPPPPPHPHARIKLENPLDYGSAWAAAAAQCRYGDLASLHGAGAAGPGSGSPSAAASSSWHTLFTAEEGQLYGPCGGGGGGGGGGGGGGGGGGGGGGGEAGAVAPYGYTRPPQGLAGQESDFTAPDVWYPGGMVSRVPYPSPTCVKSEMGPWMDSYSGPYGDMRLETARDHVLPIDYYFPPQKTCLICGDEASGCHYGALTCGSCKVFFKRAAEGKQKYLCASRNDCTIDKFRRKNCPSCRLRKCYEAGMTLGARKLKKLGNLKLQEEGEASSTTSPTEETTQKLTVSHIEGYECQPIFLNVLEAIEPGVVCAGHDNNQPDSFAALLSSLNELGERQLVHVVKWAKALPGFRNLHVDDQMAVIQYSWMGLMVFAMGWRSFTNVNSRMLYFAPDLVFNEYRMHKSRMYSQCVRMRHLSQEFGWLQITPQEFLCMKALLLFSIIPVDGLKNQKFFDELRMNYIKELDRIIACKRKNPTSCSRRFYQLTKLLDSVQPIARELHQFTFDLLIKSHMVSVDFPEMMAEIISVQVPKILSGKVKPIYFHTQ
Compound,outcome,AC50
CCO[Si](CC)(OCC)OCC,inactive,–
CCCCCCOc1ccc(O)cc1,inactive,–
OC[C@H]1O[C@@H](O[C@H]2[C@H](O)[C@@H](O)[C@H](O)O[C@@H]2CO)[C@H](O)[C@@H](O)[C@H]1O,inactive,–
COC(=O)c1cccc(C(=O)OC)c1,–,1.63 µM (active)
FC(F)(F)c1ccc(Cl)c(Cl)c1,inactive,–
CCC(C)(C)C1CCC(=O)CC1,inactive,–
CC(C)(C)c1cccc(O)c1,inactive,–
CC(CCO)CC(C)(C)C (stereo not drawn),inactive,–
CC1COC(=O)O1 (stereo not drawn),inactive,–
CC1=CCC(C(C)(C)O)CC1 (stereo not drawn),inactive,–
CC(C)(CO)CO,inactive,–
COc1cc(OC)c2ccc(=O)oc2c1,inactive,–
CCCCCCCCCCOC(=O)c1ccccc1C(=O)OCCCCCCCC,inactive,–
